{
  "source": "PubChem BioAssay (NCATS)",
  "note": "Results filed as inconclusive are left out. Values without a mark were called inactive. Active and inactive are the calls of the source. Calls follow the shape of the dose curve; as a rule, active = well fitted cell-killing curve with a large enough effect; inconclusive = small, poorly fitted or top-dose-only effect, or effect the other way; inactive = no such curve, though single readings can be large or run the other way. Potency is read from the fitted curve at half-maximal effect.",
  "data": [
    {"test": "Quantitative High-Throughput drug screen in 47 multiple myeloma cell lines against the NCATS MIPE library collection: OPM1_PLB cell viability assay (AID 1918989); also: nearly all actives have a fitted effect of over 40% in size", "details": "CellTiter-Glo, 48 h; series mostly up to 45.8 µM; viability (% of control): at the top concentration", "excerpt": "PI: Beverly A. Mock Ph.D.\nLaboratory of Cancer Biology and Genetics,\nCenter for Cancer Research, National Cancer Institute,\nNational Institute of Health, Bethesda, Maryland\nDrug resistance and disease progression are common in multiple myeloma (MM) patients, underscoring the need for new therapeutic combinations. […] We hypothesized that effective combinations would reduce MYC expression and enhance p16 activity. […] These preclinical data identify potentially useful drug combinations for evaluation in drug-resistant MM and reveal potential mechanisms of combined drug sensitivity.\nDescribed herein is the primary MIPE qHTS used to cherrypick compounds. Validated compounds were then further tested for potential synergistic activiy.\n[1] Peat TJ, Gaikwad SM, Dubois W, Gyabaah-Kessie N, Zhang S, Gorjifard S, Phyo Z, Andres M, Hughitt VK, Simpson RM, Miller MA, Girvin AT, Taylor A, Williams D, D'Antonio N, Zhang Y, Rajagopalan A, Flietner E, Wilson K, Zhang X, Shinn P, Klumpp-Thomas C, McKnight C, Itkin Z, Chen L, Kazandijian D, Zhang J, Michalowski AM, Simmons JK, Keats J, Thomas CJ, Mock BA. Drug combinations identified by high-throughput screening promote cell cycle transition and upregulate Smad pathways in myeloma. Cancer Lett. 2023 Aug 1;568:216284. doi: 10.1016/j.canlet.2023.216284. Epub 2023 Jun 24. PMID: 37356470; PMCID: PMC10408729.\nSEQUENCE No. (e.g., 1, 2, 3, etc.); […] (e.g., Cells, Incubation, Reagent, etc.); VALUE and DESCRIPTION.\n1; Cells; 5 uL; white, solid bottom 1536-well Greiner assay plate.\n2; Compounds; 23 nL; Kalypsis pin tool (Wako USA) equipped with a 1536-well pin head to transfer to the assay plates.\n3; Incubation; 48 hours; 37C incubation.\n4; Reagent;5uL; CellTiter Glo (Promega).\n5; Detector; 425V; Luminescence; Viewlux PerkinElmer.\nNOTES (numbers refer to Sequence numbers above)\n1. The cell-based screening methods employed in this study were like those previously published. Briefly, the corresponding myeloma cell lines were screened in 1,536-well plates with 500 cells, 5-uL per well for inhibition of cell viability (assessed by measuring ATP levels with CellTiterGlo).\n2. NCATS MIPE 4.0 library of approved and investigational drugs were added using the Kalypsis pin tool. Wells treated with DMSO only for 100% viability and media only for 0% viability were used as controls.\n3. The assay plates were covered and incubated for 48 hours in a 37C, 5% CO2 incubator with controlled humidity.\n4. After 48 hours, CellTilter-GloTM luminescent substrate mix (Promega) reagent was added to the assay plate and plates we incubated for 5 min at room temperature.\n5. Signal was measured as median relative luminescence units on a ViewLux (PerkinElmer) multiplate reader.\n[1] Heske CM, Davis MI, Baumgart JT, Wilson K, Gormally MV, Chen L, Zhang X, Ceribelli M, Duveau DY, Guha R, Ferrer M, Arnaldez FI, Ji J, Tran HL, Zhang Y, Mendoza A, Helman LJ, Thomas CJ. Matrix Screen Identifies Synergistic Combination of PARP Inhibitors and Nicotinamide Phosphoribosyltransferase (NAMPT) Inhibitors in Ewing Sarcoma. Clin Cancer Res. 2017 Dec 1;23(23):7301-7311. doi: 10.1158/1078-0432.CCR-17-1121. Epub 2017 Sep 12. PMID: 28899971; PMCID: PMC6636827.", "units": {"viability (% of control)": "%"}, "values": [
      {"smiles": "CCCC[N+]1(C)[C@H]2CC(OC(=O)[C@H](CO)c3ccccc3)C[C@H]1[C@H]1O[C@H]12", "note": "(stereo not given in full)", "viability (% of control)": 103},
      {"smiles": "CCN1C[C@]2(OC(=O)c3ccccc3NC(C)=O)CC[C@H](OC)[C@@]34[C@H]5CC6[C@@H](OC)C[C@](O)(C(C[C@@H]23)[C@@H]14)[C@@]5(O)[C@@H]6OC", "viability (% of control)": 154},
      {"smiles": "C[C@H]([C@H](O)CCC(C)(C)O)[C@H]1CC[C@@]2(O)C3=CC(=O)[C@@H]4C[C@@H](O)[C@@H](O)C[C@]4(C)[C@@H]3CC[C@]12C", "viability (% of control)": 126},
      {"smiles": "CC(C)N[C@@H]1CCn2c(=O)[nH]c3cccc(c32)[C@@H]1O", "Potency": "11.8 µM (active)"},
      {"smiles": "CC(=O)OCC1=C(C(=O)O)N2C(=O)[C@@H](N)[C@@H]2SC1", "viability (% of control)": 154},
      {"smiles": "COC1=C[C@@H]2[C@@H]3Cc4ccc(OC)c(O)c4[C@]2(CCN3C)CC1=O", "Potency": "9.35 µM (active)"},
      {"smiles": "C[C@@H]1CC[C@@]2(OC1)O[C@H]1C[C@H]3[C@@H]4CC=C5C[C@@H](O[C@@H]6O[C@H](CO)[C@@H](O[C@@H]7O[C@@H](C)[C@H](O)[C@@H](O)[C@@H]7O)[C@H](O)[C@@H]6O[C@@H]6O[C@@H](C)[C@H](O)[C@@H](O)[C@@H]6O)CC[C@]5(C)[C@@H]4CC[C@]3(C)[C@@H]1[C@H]2C", "Potency": "2.96 µM (active)"},
      {"smiles": "O=S(=O)(F)Cc1ccccc1", "Potency": "13.2 µM (active)"},
      {"smiles": "CC(C)(O)C=CC(=O)[C@](C)(O)[C@H]1[C@H](O)C[C@]2(C)[C@@H]3CC=C4[C@@H](C=C(O)C(=O)C4(C)C)[C@]3(C)C(=O)C[C@@]12C", "Potency": "0.105 µM (active)"},
      {"smiles": "O=C(Nc1ccncc1)C(=O)c1cn(Cc2ccc(Cl)cc2)c2ccccc12", "Potency": "0.0526 µM (active)"},
      {"smiles": "CC=C(C)C(=O)O[C@H]1C(C)=C2[C@@H]3OC(=O)[C@@](C)(O)[C@@]3(O)[C@@H](OC(=O)CCC)C[C@](C)(OC(C)=O)[C@@H]2[C@@H]1OC(=O)CCCCCCC", "Potency": "0.264 µM (active)"},
      {"smiles": "O=c1[nH]c2ccc(Cl)cc2c(N[C@@H]2CN3CCC2CC3)c1-c1nc2ccccc2[nH]1", "Potency": "0.0526 µM (active)"},
      {"smiles": "CC1(N2CCC(n3c([C@@H]4CCCNC4)nc4ccccc43)CC2)CCCCCCC1", "Potency": "7.43 µM (active)"},
      {"smiles": "C#CC1(O)CCC2C3CCC4=CC(=O)CCC4(C)C3CCC21C", "note": "(stereo not given)", "viability (% of control)": 108},
      {"smiles": "CC(C)(O)C(=O)Nc1ccc([N+](=O)[O-])c(C(F)(F)F)c1", "Potency": "20.9 µM (active)"},
      {"smiles": "CN(C)[C@@H]1C(=O)C(C(N)=O)=C(O)[C@@]2(O)C(=O)C3=C(O)c4c(O)cccc4[C@@](C)(O)[C@H]3[C@H](O)[C@@H]12", "viability (% of control)": 99.9},
      {"smiles": "CCN1CCN(C(=O)Cc2ccc(Nc3ncc(F)c(Nc4ccc(C(=O)Nc5ccccc5Cl)cc4)n3)cc2)CC1", "Potency": "5.26 µM (active)"},
      {"smiles": "CC(C)[C@H]1C(=O)N[C@H](CO)Cc2c[nH]c3cccc(c23)N1C", "Potency": "0.372 µM (active)"},
      {"smiles": "c1ccc(CCCN2CCN(CCOC(c3ccccc3)c3ccccc3)CC2)cc1", "Potency": "20.9 µM (active)"},
      {"smiles": "c1cc2c(cc1[C@H]1OC[C@H]3[C@H]1CO[C@H]3c1ccc3c(c1)OCO3)OCO2", "viability (% of control)": 118},
      {"smiles": "COc1cccc2c1[C@]13CCN(CC4CC4)[C@H](C2)[C@]1(OC)CCC(=O)C3", "viability (% of control)": 124},
      {"smiles": "Cc1c(C(=O)c2cccc3ccccc23)c2cccc3c2n1[C@H](CN1CCOCC1)CO3", "Potency": "23.5 µM (active)"},
      {"smiles": "CCC(=O)OC1CCC2C3CCC4=CC(=O)CC[C@@]4(C)C3CC[C@]12C", "note": "(stereo not given in full)", "viability (% of control)": 132},
      {"smiles": "COc1cc([C@@H]2c3cc4c(cc3[C@@H](O)C3COC(=O)C32)OCO4)cc(OC)c1O", "note": "(stereo not given in full)", "Potency": "0.0526 µM (active)"},
      {"smiles": "CC(C)(C)c1cc(C=C(C#N)C#N)cc(Br)c1O", "Potency": "9.35 µM (active)"},
      {"smiles": "CC(C)[C@]12O[C@@H]1[C@@H]1O[C@]13[C@]1(O[C@H]1C[C@@H]1C4=C(CC[C@@]13C)C(=O)OC4)[C@H]2O", "viability (% of control)": 3.78},
      {"smiles": "CC(C)N(CCNC(=O)CN1CCCC1=O)C(C)C", "viability (% of control)": 135},
      {"smiles": "C[C@H]1CCCC=CC2C[C@H](O)C[C@@H]2[C@H](O)C=CC(=O)O1", "note": "(stereo not given in full)", "viability (% of control)": 15.3},
      {"smiles": "CC(=CCCC1=CCC(C2=CC(=O)OC2O)OC1O)CCC1=C(C)CCCC1(C)C", "note": "(stereo not given)", "Potency": "11.8 µM (active)"},
      {"smiles": "CC(=O)O[C@@]12CO[C@H]1C[C@H](O)[C@@]1(C)C(=O)[C@H](O)C3=C(C)[C@@H](O)C[C@@](O)([C@@H](OC(=O)c4ccccc4)[C@@H]21)C3(C)C", "Potency": "1.32 µM (active)"},
      {"smiles": "CO[C@H]1CCC(O[C@H]2C[C@H]([C@]3(C)CC[C@]4(C[C@H](O)[C@@H](C)[C@@H]([C@@H](C)C=C(C)C(=O)[C@H](C)C[C@H](C)C(=O)O)O4)O3)O[C@]3(O[C@@H]([C@H]4O[C@@](O)(CO)[C@H](C)C[C@H]4C)C[C@H]3C)[C@H]2C)O[C@H]1C", "note": "(stereo not given in full)", "Potency": "0.418 µM (active)"},
      {"smiles": "CCOP(=O)(OCC)C(C)NC(=O)N(CCCl)N=O", "note": "(stereo not given)", "viability (% of control)": 139},
      {"smiles": "Cc1c(C(=O)Nc2cccc(C(F)(F)F)c2)cc(-c2ccccc2)n1CCCN1CCOCC1", "Potency": "18.7 µM (active)"},
      {"smiles": "CCOC(=O)c1c(C(C#N)=CN)c2ccc(Cl)c(Cl)c2n1C", "viability (% of control)": 104},
      {"smiles": "Clc1ccccc1C(c1ccccc1)(c1ccccc1)n1cccn1", "viability (% of control)": 131},
      {"smiles": "CCOC(=O)Nc1ccc(NCc2ccc(F)cc2)cc1N", "Potency": "18.7 µM (active)"},
      {"smiles": "O=c1cccc2n1CC1CNC[C@H]2C1", "Potency": "20.9 µM (active)"},
      {"smiles": "C[C@]12CCC(=O)C(O)=C1CC[C@@H]1[C@H]3CCC(=O)[C@@]3(C)CC[C@@H]12", "viability (% of control)": 120},
      {"smiles": "CC[C@@]1(O)C(=O)OCc2c1cc1n(c2=O)Cc2cc3ccccc3nc2-1", "Potency": "0.833 µM (active)"},
      {"smiles": "COCC1(CO)C(=O)C2CCN1CC2", "note": "(stereo not given)", "Potency": "2.09 µM (active)"}
    ]}
  ]
}
